Experimental data taken from paper PMC5540273 (PLoS ONE, 2017).
Several values for one entry are separate records, joined by “and”; a condition that tells them apart may be missing. Equal values may be shown once. Read-outs that look alike come from different tables or passages of the source.

Legend:
PAK1 = conditions: concentration: 1 μM, replicates: in singlicate, n = 1
PAK2 = conditions: concentration: 1 μM, replicates: in singlicate, n = 1
PAK3 = conditions: concentration: 1 μM, replicates: in singlicate; n = 1
PAK4 = conditions: concentration: 1 μM, replicates: in singlicate; n = 1
PAK6 = conditions: concentration: 1 μM, replicates: in singlicate; n = 1
PAK7 = conditions: concentration: 1 μM, replicates: in singlicate, n = 1
PCTK1 = tested on: T1, PCTK1; conditions: concentration: 1 μM, replicates: in singlicate; n = 1
T1 construct: gene CDK16

PCTK2 = tested on: T2, PCTK2; conditions: concentration: 1 μM, replicates: in singlicate, n = 1
T2 construct: gene CDK17

PCTK3 = tested on: T3, PCTK3; conditions: concentration: 1 μM, replicates: in singlicate, n = 1
T3 construct: gene CDK18

PDGFRA = conditions: concentration: 1 μM, replicates: in singlicate, n = 1
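Further: KINOMEscan kinase panel screen.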

| Compound | %Inh (PAK1) | %Inh (PAK2) | %Inh (PAK3) | %Inh (PAK4) | %Inh (PAK6) | %Inh (PAK7) | %Inh (PCTK1) | %Inh (PCTK2) | %Inh (PCTK3) | %Inh (PDGFRA) | %Inh (PAK1; 1 µM) | %Inh (PAK2; 1 µM) | %Inh (PAK7; 1 µM) | %Inh (PCTK2; 1 µM) | %Inh (PCTK3; 1 µM) | %Inh (PDGFRA; 1 µM) |
| --- | --- | --- | --- | --- | --- | --- | --- | --- | --- | --- | --- | --- | --- | --- | --- | --- |
| CS(=O)(=O)CCNCc1nc(-c2ccc3ncnc(Nc4ccc(OCc5cccc(F)c5)c(Cl)c4)c3c2)cs1.Cl [GW583340] | 19% | 9% | 0% | 0% | 0% | 7% | 3% | 16% | 10% | 0% | – | – | – | – | – | – |
| Cl.Cn1ccc(-c2cccc(Nc3ccnc4cc(-c5nccs5)ccc34)c2)n1 [GW525701] | 0% | 0% | 18% | 0% | 0% | 100% | 0% | 0% | 30% | 0% | – | – | – | – | – | – |
| c1ccc(-c2ccc3c(-c4ccnc(Nc5ccc6c(c5)OCCO6)n4)cnn3n2)cc1 [GW818941] | 6% | 28% | 18% | 0% | 83% | 0% | 0% | 7% | 0% | 8% | – | – | – | – | – | – |
| COC(=O)c1cccc(NC(=O)NCCNc2ccnc(Nc3ccc(F)cc3)n2)c1 [GSK1379883] | 0% | 0% | 0% | 0% | 0% | 0% | 0% | 0% | 0% | 0% | – | – | – | – | – | – |
| Nc1nc(-c2ccccn2)c(-c2ccnc3ccccc23)s1 [GW548057] | 0% | 0% | 0% | 0% | 1% | 26% | 0% | 18% | 16% | 1% | – | – | – | – | – | – |
| Cl.c1ccc(Cn2ncc3cc(Nc4ncnc5ccccc45)ccc32)cc1 [GW273749] | 5% | 0% | 0% | 0% | 15% | 6% | 0% | 0% | 23% | 0% | – | – | – | – | – | – |
| CC(C)(C)OC(=O)NC1CCCN(c2cc(-c3ccc4c(N)n[nH]c4c3)nc(N)n2)C1 (stereo not shown) [GSK2286096] | 0% | 1% | 0% | 0% | 0% | 0% | 4% | 6% | 17% | 0% | – | – | – | – | – | – |
| OCCOCCn1ccc2ncnc(Nc3ccc(Oc4cccc(Cl)c4)c(Cl)c3)c21 | 0% | 0% | 18% | 0% | 0% | 0% | 0% | 0% | 6% | 0% | – | – | – | – | – | – |
| FC(F)(F)c1ccc(-c2nn3ncccc3c2-c2ccnc(Nc3cccc(C(F)(F)F)c3)n2)cc1 [GW828205] | 37% | 30% | 0% | 7% | 20% | 0% | 0% | 0% | 0% | 0% | – | – | – | – | – | – |
| COc1cc2c(Nc3cccc(NC(=O)c4ccccc4)c3)ncnc2cc1OCCCN1CCOCC1 [GSK223810] | 4% | 0% | 5% | 0% | 0% | 0% | 0% | 0% | 22% | 63% | – | – | – | – | – | – |
| Nc1n[nH]c2nnc(-c3ccccc3)cc12 [SB-517389] | 12% | 8% | 0% | 0% | 0% | 2% | 7% | 20% | 15% | 0% | – | – | – | – | – | – |
| Cl.Cl.c1ccc(-c2cc3ccncc3cc2OC2CCNCC2)cc1 [GSK1122999] | 15% | 31% | 47% | 0% | 0% | 2% | 2% | 12% | 13% | 0% | – | – | – | – | – | – |
| CNc1nccc(-c2c(-c3ccc(F)cc3)ncn2C2CCN(C)CC2)n1 [SB-222903] | 0% | 13% | 0% | 0% | 0% | 0% | 0% | 0% | 0% | 0% | – | – | – | – | – | – |
| COc1ccc(-c2nc3n(c2-c2ccncc2)CCC3)cc1 [SKF-104493] | – | – | 0% | 0% | 0% | – | 0% | – | – | – | 0% and 27% | 23% and 10% | 0% and 15% | 3% and 0% | 0% and 28% | 25% and 3% |
| Cl.Fc1ccccc1COc1ccc(Nc2ncnc3ccc(-c4nnc(C(F)(F)F)o4)cc23)cc1Cl [GW424170] | 0% | 0% | 0% | 0% | 0% | 10% | 0% | 0% | 17% | 0% | – | – | – | – | – | – |
| NC(=O)c1sc(-n2cnc3ccccc32)cc1OCc1ccccc1F [GSK1024306] | 14% | 16% | 0% | 0% | 0% | 4% | 0% | 0% | 1% | 0% | – | – | – | – | – | – |
| Nc1nc(-c2ccc3c(N)n[nH]c3c2)cc(N2CCCCC2)n1 [GSK2228768] | 2% | 20% | 6% | 0% | 0% | 0% | 5% | 0% | 9% | 0% | – | – | – | – | – | – |

| Compound | %Inh (PAK1) | %Inh (PAK2) | %Inh (PAK3) | %Inh (PAK4) | %Inh (PAK6) | %Inh (PAK7) | %Inh (PCTK1) | %Inh (PCTK2) | %Inh (PCTK3) | %Inh (PDGFRA) | %Inh (PAK1; 1 µM) | %Inh (PAK2; 1 µM) | %Inh (PAK7; 1 µM) | %Inh (PCTK2; 1 µM) | %Inh (PCTK3; 1 µM) | %Inh (PDGFRA; 1 µM) |
| --- | --- | --- | --- | --- | --- | --- | --- | --- | --- | --- | --- | --- | --- | --- | --- | --- |
| Clc1cccc(-c2nc(Nc3ccncc3)c3ccccc3n2)c1 [GW873004] | 0% | 0% | 37% | 16% | 0% | 0% | 0% | 0% | 0% | 0% | – | – | – | – | – | – |
| O=C(CCO)NCCn1ccc2ncnc(Nc3ccc(Oc4cccc(C(F)(F)F)c4)c(Cl)c3)c21 | 0% | 2% | 28% | 0% | 0% | 0% | 0% | 0% | 0% | 0% | – | – | – | – | – | – |
| FC(F)(F)c1cc(Nc2nccc(-c3c(-c4ccc(Cl)cc4)nn4ncccc34)n2)ccc1Cl [GW829351] | 0% | 17% | 0% | 0% | 0% | 0% | 0% | 0% | 0% | 0% | – | – | – | – | – | – |
| CCc1nc(-c2cccc(N(C)S(=O)(=O)c3ccccc3)c2)c(-c2ccnc(Nc3ccc(N4CCN(C(C)=O)CC4)nc3)n2)s1 [GSK1645895] | 6% | 0% | 0% | 0% | 5% | 5% | 8% | 24% | 4% | 14% | – | – | – | – | – | – |
| COc1cc2ncnc(Nc3ccc(OCc4ccccc4Br)c(Cl)c3)c2cc1OC.Cl [GI261590] | 14% | 22% | 38% | 0% | 0% | 5% | 0% | 0% | 0% | 0% | – | – | – | – | – | – |
| Cn1ccc2ncnc(Nc3ccc(Oc4cccc(Cl)c4)c(Cl)c3)c21 | 18% | 0% | 9% | 19% | 0% | 0% | 24% | 26% | 0% | 26% | – | – | – | – | – | – |
| Cl.O=S(=O)(c1cccc(F)c1)c1ccc(Nc2ncnc3cc(Br)sc23)cc1Cl [GSK306886] | 1% | 0% | 0% | 1% | 1% | 9% | 4% | 10% | 11% | 0% | – | – | – | – | – | – |
| Nc1nc(-c2ccc3c(N)n[nH]c3c2)cc(N2CCC[C@@H](C(=O)Nc3ccccc3)C2)n1.O=C(O)C(F)(F)F.O=C(O)C(F)(F)F [GSK2288359] | 2% | 0% | 27% | 0% | 0% | 6% | 14% | 8% | 0% | 15% | – | – | – | – | – | – |
| CN1CCC(n2cnc(-c3ccc(F)cc3)c2-c2ccnc(NC3CCNCC3)n2)CC1 [SB-229482] | 0% | 14% | 13% | 8% | 11% | 10% | 0% | 0% | 10% | 11% | – | – | – | – | – | – |
| Cc1ccc(C)c(NC(=O)NCCNc2ccnc(Nc3ccc(F)cc3)n2)c1 [GSK1379878] | 0% | 0% | 0% | 0% | 100% | 0% | 0% | 0% | 0% | 0% | – | – | – | – | – | – |
| O=C(Nc1ccccc1)Nc1ccc(Oc2ccc3nccn3n2)cc1 | 0% | 8% | 0% | 0% | 0% | 0% | 0% | 2% | 0% | 83% | – | – | – | – | – | – |
| CSc1ccc(NC2=C(c3ccccc3Cl)C(=O)NC2=O)cc1 [SB-342411] | 0% | 0% | 14% | 29% | 8% | 15% | 29% | 31% | 67% | 0% | – | – | – | – | – | – |
| CCCc1ccc(S(=O)(=O)NC2CCN(c3ccnc(Nc4ccc(OC)cc4)n3)C2)cc1 (stereo not shown) [GSK1379737] | 11% | 9% | 100% | 0% | 0% | 0% | 0% | 0% | 0% | 0% | – | – | – | – | – | – |
| CCC(CC)(CC)n1cnc2c(N)ncnc21 [SKF-97620] | 10% | 51% | 14% | 0% | 0% | 10% | 2% | 0% | 0% | 24% | – | – | – | – | – | – |
| COc1ccc(Nc2nccc(N3CCC(NC(=O)Nc4ccc5c(c4)OCO5)C3)n2)cc1 (stereo not shown) [GSK1379745] | 0% | 6% | 0% | 0% | 0% | 0% | 6% | 17% | 32% | 0% | – | – | – | – | – | – |
| O=c1cc(N2CCOCC2)nc2n(Cc3cccc(Cl)c3)ccn12 [GSK2296823] | 6% | 10% | 0% | 0% | 0% | 53% | 5% | 0% | 17% | 0% | – | – | – | – | – | – |
| Clc1cc(Nc2ncnc3cc[nH]c23)ccc1OCc1ccccn1 | 10% | 29% | 39% | 10% | 29% | 7% | 2% | 19% | 19% | 29% | – | – | – | – | – | – |
